Assay results as given in the supplement of paper PMC12632987.

T1: FBXL12, Q9NXK8
T1 chain: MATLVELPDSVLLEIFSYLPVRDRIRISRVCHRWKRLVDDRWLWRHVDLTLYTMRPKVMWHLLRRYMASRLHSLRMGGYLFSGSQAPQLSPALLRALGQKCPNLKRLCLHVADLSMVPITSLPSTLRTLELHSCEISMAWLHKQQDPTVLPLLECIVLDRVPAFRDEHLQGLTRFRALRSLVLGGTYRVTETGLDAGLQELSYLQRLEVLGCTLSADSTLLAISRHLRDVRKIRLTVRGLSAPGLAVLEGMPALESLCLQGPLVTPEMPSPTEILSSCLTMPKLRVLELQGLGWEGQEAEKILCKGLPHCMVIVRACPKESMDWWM

B1: FBXL12_hotspot_9_107 (protein)
chain: KTVLVTAYFEKEETVETTLKYAMEIALGLAEAGHKVRVLIGAKNEEILKKAKEILETKLKETVERLKELGVEIIFVSSEEEYEKKKKELLEEMEKEEEEA
B2: FBXL12_hotspot_9_108 (protein)
chain: MLRILVATVSSLETAGPTIETAAAIARGLVAAGHRVRVIFISANAETGEEMLALARERLGALAAEEGRVTVVLRLAENEEEAEEIKEELLEEALEEVDRA
B3: FBXL12_hotspot_9_123 (protein)
chain: MIVVIRENVKREEDIEPALRRAVAYAEAAAEAGWRVILVFSASSEELKEKAKEILETKLGERVARLKARGARIVVTATEEEAERKKRELLEEALREEDEA
B4: FBXL12_hotspot_9_111 (protein)
chain: SSILVVAHVTTAETADSTLETAEAVTRGLAEHHDEVKVLIVVTDPENADEMAAKAEAVAERLEAEHPNVTATVVRAPDEAAGRAAIEAAEAAFLAEADAA
B5: FBXL12_hotspot_9_104 (protein)
chain: KHIVIVASASTREAFLNSARTALEIAIGLAKAGHKVTVILHHTRPETAEEARAAVKKELAELIEEAKELGIEIRFAATEEELERLLEEALREADEEEERE
B6: FBXL12_hotspot_109_7 (protein)
chain: MTVIVGGLATRPEHAERTARYVLTITRGLLAAGHRVRVVLAGTEESREILEAAAAELRALGAEVTLVVAETPEEARALYEERLAEAEEELDEEEEEEEEE
B7: FBXL12_hotspot_9_116 (protein)
chain: KTVVVLARALRVETVESTLRTALEIAIGLAKAGVKVHLVIGAADEEVLAKARELLATRLAPLVEEARALGVEVHEPALYEEAEALVEEILEEIDEEEEEE
B8: FBXL12_hotspot_82_99 (protein)
chain: SIAIIGLVNRPPETAVASLRNTADTIITLVEGAREAGVEVVRAVLVVHADPETRAEAERLRPRLEAAGVEVHLEATSAAADARAEAIRAAIEARFAAEDA
B9: FBXL12_hotspot_9_103 (protein)
chain: MTVLVVGRATTPESVRTTVRTAVEIAEGLVAAGHEVVLILYAADPEVAEVLRRTVEEEFGERVAALRAAGARVVVAPDLEAGERAKREALEEIERREEEE
B10: FBXL12_hotspot_9_120 (protein)
chain: RIVVIHEFLESLEDVGPRLTRAVDIAETAADAGWKVILVFSAASPEVAAAARRYLAEELGERVAALEARGAVIRVAESREEAERIKRELLEEALREEDEA
B11: FBXL12_hotspot_9_105 (protein)
chain: KHIIVVASAATKEAFLNSSRTALEIAIGLAKAGHKVTVILSYDDPEKFEEWRAALEEELKELLEEAKELGIKIHYAPSPEEKERILEEVLEEHDEEEEEE
B12: FBXL12_hotspot_9_115 (protein)
chain: RTILVVASANTVERVRSTLETALKISIGLAEAGHKVILLIAAATEEVLEKAKELLETELKPLVEKLKELGVEVKEPVLYEEAEPLKEEILEEIDEEEEEE
B13: FBXL12_hotspot_9_112 (protein)
chain: MTVILGVYAETEEELRRKLERALEYAEAALEAGWEVHIVVGAATPELAEAARRLLEEELGERVAELRARGAVIRVEETFEAARARREEIREEIERRAEEE
B14: FBXL12_hotspot_127_8 (protein)
chain: SDIEVRVSVPTYQSYRYAVAILLEMLKIDVKNGGKNVEKLLEQLKALMEDAAKHLPKEDVLELLDEAIKSLKELKKESPEHKELFDKAIKYLEKLRKEVE
B15: FBXL12_hotspot_9_118 (protein)
chain: RVLVISEYVRSEAEVEPAIARALAYARAAADAGWRVIVVISAASPAIAAHARRLLATRYGEEVAELRARGARIVVRDSRAAAEAEKARLLAEALAAEDAA
B16: FBXL12_hotspot_95_100 (protein)
chain: RRVVVVVFRHLVTPESAETVRQGVARFKAIVEGLRAAGVEVVAVLVLSYEDEESRALAEELKAEAAPLLDYAHLAPTREAAEAAYAELKARALAEADRLE
B17: FBXL12_hotspot_9_106 (protein)
chain: MTILVTAYFEEESTIETTLKYALEIALGLAKAGHKVKVLIGAANEELLKKAKEILETKLKEIVEELKKLGVEIILVDSKEEYEKKKEELLKEAEEEEKEA
B18: FBXL12_hotspot_95_102 (protein)
chain: QRKVVVVYRHTVTPENLEQALAGLRRAKEIVEGLKAAGVEVYAVVAVSAETEEQRAQLEAEAEKVAKAADYALVEILLGATPEEVEERAEEMLEEVLKKI
B19: FBXL12_hotspot_82_98 (protein)
chain: MISIIGLVNRPPETAVESLRNTAETMIAIVEGARAAGVEVERAVLVVRADPETRAVAEELRPRLEAAGIEVHLKETSEEALATKEAILEEIERRWEEEEE
B20: FBXL12_hotspot_9_125 (protein)
chain: RHVIISVTARTEEELREKIDRALDYAEAAAAAGWKVHLIVSGLSPELLAAAKELLATEHAERVAALKAAGAEIHLKETVEEGEALKAEILAEIEEEAERE
B21: FBXL12_hotspot_9_119 (protein)
chain: KVLVIYERIENPEDVEPAIERAIEYARAAAEAGWKVIVVFSAANPEIAEHTRRLLETRFGEEVAELEARGARIVVRDNEEEAEETKERLLREALEEEDRE
B22: FBXL12_hotspot_9_117 (protein)
chain: KTVIIGVVAATPEAARSTLAVAREIARGLAEAGIKVHVIMAASSEETREEVLAIFREAGAEIQAELADKGVKVRVAETMEEYERLKAEVLEEIDREEEEE
B23: FBXL12_hotspot_9_109 (protein)
chain: RTRVVVGVVTSPETADSTLAMLRAVTSGLSRHDDRVHVLIVVQDPANRDALLARAEAVAAELEAEHPNVRVRVVAAPDEEAAEAARAAFLAEVDAEEAAA
B24: FBXL12_hotspot_9_113 (protein)
chain: RILVLSAFAETKEEAEEKLARIREWARAAAAAGWDVIIVVAASTEEVAEYARRLLEELEAELRAAYPDVRVRVDVRLTREEAEETKARLLAEALEEEDRR
B25: FBXL12_hotspot_9_121 (protein)
chain: RIVVIRQFIESEEEVGPTVRRAVAYARAAADAGWRVIIVISAASPEVAEAARRVLEEELGEEVAELRARGARIVVTSSREEAERKKAELLEAALAEEDAA
B26: FBXL12_hotspot_95_101 (protein)
chain: MRRVIILVRQAVTAENIESAIQAIERAAAIARGLRAAGVEVKLIVVAHAPDEETRARIEAAVERHRDVIDEFVLEETEEAMEEKAEELLEEALEEIDEAE
B27: FBXL12_hotspot_9_110 (protein)
chain: SSILVIAHVTTRETADTTLATARAVTTGLAAHHDRVDVLIVVSDPEHADEMAALAEATAAELEAEHPNVRAEVVRAPDEAAGRAAIEAREAEFLAAAAEE
B28: FBXL12_hotspot_134_9 (protein)
chain: RTVVVIVSANGVSDAQARAAVDRAETIIAGLRAAGHRVLFVLVLSLADAAVGDALVARARAAAAAHGAEVVAAENVPAADFEAVLAAARARALARLDELE
B29: FBXL12_hotspot_81_97 (protein)
chain: KELDIVLSQQVQPGDTVEQVRAGLQYQVDLVEAAKAAGVKIRSITVRFSIDTSAFSPEEIEAILAAVEEARARIEALAKEAGAKLIDESAAAIAAVRAAL
B30: FBXL12_hotspot_9_122 (protein)
chain: RIVVISEFVESPEEVEPVVRRAVEYAEAAAAAGWRVIIVIAAASPEVAEHARRVLEERFGERVARLRAAGARIEVRASREEAERAKRELLEEALAEEDAA
B31: FBXL12_hotspot_9_114 (protein)
chain: RVLVLSFFAETREEAERELARMEEWARAALAAGWDVLIVVAAATEEVAAHARELLARMEAALRAAYPDRRVRVAVALTREAAAAAKAALLAELLAEADAA
B32: FBXL12_hotspot_9_124 (protein)
chain: MHVIISQYAETEEEARRQIERALEYAKAAAEAGWKVTVIFSASTEELKEFIEELLETEYAEEVAELKAKGVEIHVVETEEEAERLKEEILEEIEEEAEEE

Biological target: T1, FBXL12, Q9NXK8
Assay: median log2 fold change of GCK-ALFA target abundance (FLAG IP / Myc IP barcode read proportion) (log2 ratio); each designed protein is fused to an ALFA-tag nanobody in HEK293 cells to bring the named protein to FLAG-tagged glucokinase (GCK); Myc marks an untargeted standard; higher = target protein stabilised (more abundant)
Settings: target protein: 3xFLAG-MCP-GCK-ALFA reporter; HEK293 landing pad (RPLP)
Procedure: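 LABEL-seq trans screen in HEK293 landing-pad cells. Each de novo designed 100-aa effector handle, binding the indicated effector (E3 ligase, DUB or autophagy protein), is fused to a constant NbALFA target handle and induced with 2 ug/mL doxycycline. A FLAG-MCP-GCK-ALFA target and a Myc-MCP standard reporter were transfected, and after 48 h circRNA barcodes were recovered by anti-FLAG and anti-Myc IP and sequenced. The value is the median across barcodes (at least 3 per design) of log2(FLAG/Myc read-proportion ratio), with the two transfection replicates pooled. Negative values mean degradation and positive values mean stabilisation of the target.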

Binder	median log2 fold change
B1	0.196
B2	-0.0498
B3	-0.0307
B4	0.154
B5	0.00127
B6	0.117
B7	0.0101
B8	0.0901
B9	0.0779
B10	-0.0369
B11	0.136
B12	0.00902
B13	-0.276
B14	-0.133
B15	-0.563
B16	-0.315

Binder	median log2 fold change
B17	-0.24
B18	0.243
B19	0.108
B20	0.23
B21	0.0418
B22	0.0889
B23	0.0457
B24	-0.106
B25	-0.228
B26	-0.00895
B27	-0.0129
B28	0.11
B29	0.149
B30	0.0626
B31	-0.157
B32	-0.161
